Assay outcomes from PubChem BioAssay.
Compounds with a hit are over-represented: about 6.5% of the library has one in this group of screens.
MARV entry inh – qHTS for inhibitors of binding or entry into cells for Marburg Virus. Marburg virus pseudotyped entry inhibition, cell reporter. Potency, µM (titrated, usually from 37.8 µM), inactives show at the top dose activity change, negative = inhibition, actives largely listed as inhibitors. 300,000 tested, 1.8% active. AID 540276, 2011; calls by dose curve; tested in HEK293 cells; further: potency means the concentration at half of the fitted maximal effect
FMDV antiviral – High Throughput Screening for Foot and Mouth Disease Virus Antivirals; Potency, µM (doses to about 57.9 µM), without a hit: at the top dose activity change, negative = inhibition, hits mostly inhibitors; 410,000 tested, 1.2% active; FMDV antiviral cell-based qHTS; AID 1159524, 2015; calls by dose curve; tested in HEK293T cells; further: read-out not given here; potency means the concentration at half of the fitted maximal effect; nearly all actives have a fitted effect of over 45% in size
Vaccinia mCherry – qHTS for Stage-Specific Inhibitors of Vaccinia Orthopoxvirus: mCherry Reporter Primary qHTS. Potency, µM (series often up to 36.5 µM), for inactives: top-dose activity change, negative = inhibition, actives largely listed as inhibitors. Vaccinia virus mCherry reporter infection, fluorescence. 310,000 tested, 0.63% active; calls by dose curve; tested in A549 cells; further: potency means the concentration at half of the fitted maximal effect; nearly all actives have a fitted effect of over 35% in size
LASV entry inh – qHTS for Inhibitors of binding or entry into cells for Lassa Virus. Lassa virus pseudotype entry inhibition, cell reporter. Potency, µM (doses to about 37.9 µM), without a hit: at the highest dose activity change, negative = inhibition, hits mostly inhibitors. 300,000 tested, 1.2% active. AID 540256, 2011; calls by dose curve; tested in HEK293 cells; further: potency means the concentration at half of the fitted maximal effect; nearly all actives have a fitted effect of over 50% in size
VACV Venus inh – qHTS for Stage-Specific Inhibitors of Vaccinia Orthopoxvirus: Venus Reporter Primary qHTS | Vaccinia virus Venus reporter expression, fluorescence | Potency, µM (doses to about 36.5 µM), for inactives: top-dose activity change, negative = inhibition, actives largely listed as inhibitors | 330,000 tested, 0.46% active | AID 720580, 2013; calls by dose curve; tested in A549 cells; further: potency means the concentration at half of the fitted maximal effect; nearly all actives have a fitted effect of over 30% in size
HCMV antiviral – qHTS Assay for inhibitors of the human cytomegalovirus (HCMV); activity change, negative = inhibition, % at 57.5 µM; 410,000 tested, 4.5% active; HFF cells, HCMV-luciferase reporter, 72 h; stronger effect = lower value; AID 1259415, 2018; in the data active means activity change below about -60%; inconclusive means no clear call, values can overlap the other calls; inactive means above about -39%
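Steps: HFFs plated, 16 h 37C; compounds added; HCMV-luciferase added to MOI 1 PFU/cell; 72 h 37C; OneGlo reagent, 5 min room temperature; luminescence read, normalized to controls.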
An asterisk follows results filed as active; i = inactive; ? = inconclusive; . = no result shown; ! = a repeat was not active; [ ] = remark or other dose. On the % scale 0 is the no-effect control and ±100 the full control effect.

SMILES	MARV entry inh	FMDV antiviral	Vaccinia mCherry	LASV entry inh	VACV Venus inh	HCMV antiviral
O=C(c1cccs1)N(Cc1cccc(F)c1)C1CCS(=O)(=O)C1 (centres undefined)	.	5%	.	.	.	3
CC(C)c1ccc(CN2C(=O)C(n3cccc3)c3ccccc32)cc1 (centres undefined)	.	.	.	.	.	-5
CC1(Cc2cc(Cl)ccc2C(F)(F)F)C(=O)Nc2ccc(OC(F)(F)F)cc21 (centres undefined)	.	?	14%	.	-26%	.
O=C1C(=Cc2ccccc2[N+](=O)[O-])Cc2ccccc21	.	?	?	.	?	-96*
Cc1nn(C)c2c1c(C(F)(F)F)cc(=O)n2C(C)C(=O)N1CCN(c2ccccc2)CC1 (centres undefined)	.	?	-8%	6%[46.1 µM]	-13%	4
COc1ccccc1C1(O)CCN(CC(=O)Nc2nc(-c3ccccc3)cs2)CC1	?	25µM*	-20%	5.6µM*	-10%	-12
Cc1ccc(F)cc1NC(=O)C1CC(=O)N(Cc2ccccc2)C1 (centres undefined)	.	0%	-15%	.	-8%	11
NC(=O)c1sc2nc3c(c(-c4ccco4)c2c1N)CCCC3	.	?	.	.	.	-64*
Cn1c(C(=O)NCc2cccc(Cl)c2)cc2oc3ccccc3c21	?	-1%	-21%	?	25%	-64*
O=C(c1ccccc1C(F)(F)F)N1CCOc2c(cc(-c3nc4ccccc4s3)cc2OC2CCOC2)C1 (centres undefined)	.	0%	i	.	?	.
Cc1ccc(C)n1C1C(=O)N(C)c2c(F)cccc21 (centres undefined)	.	.	.	.	.	1
CC1CCN(CCCNC(=O)c2ccc(CSCc3cccc(Cl)c3)o2)CC1	12µM*	-27%	.	-18%	.	-6
Cc1ccc2nc(/C=C/c3ccc(N(C)C)cc3)ccc2c1	.	.	-1%	.	11%	.
CN(C(=O)c1ccc2c(c1)N(Cc1ccc(F)cc1)C(=O)c1ccccc1S2(=O)=O)C1CCCCC1	-31%[46.1 µM]	-7%	-8%	3%[46.1 µM]	-8%	-5
O=C1NC2(CCCCC2)N=C1c1ccc(F)cc1	-16%	-15%	-15%	-18%[14.3 µM]	-10%	-74*
Cn1c(=O)[nH]c2c(cnn2C)c1=O	3%	-11%	-14%	2%	-9%	-98*
CCOC(=O)N1CCN(CC(O)COCc2cc(OC)c(OC)c(OC)c2)CC1 (centres undefined)	?	-18%	i	-1%	-18%	0
C[C@H]1CNC(=O)c2c(C(=O)Nc3ccc(CNC(=O)OC(C)(C)C)cc3)ncn21	.	28µM*	?	.	?	?
CCOC(=O)[C@@H](C)NS(=O)(=O)N(Cc1ccccc1)[C@H](C(=O)OC)C(C)C	.	-8%	-2%	.	-10%	-19
Cc1nn(CCc2n[nH]c(=S)n2-c2cccc(Cl)c2)c(C)c1[N+](=O)[O-]	12%	-15%	.	-9%	.	31
O=C(CN1C(=O)NC2(CCc3ccccc32)C1=O)Nc1ccc(Cl)cc1F (centres undefined)	.	-6%	i	.	-14%	1
Cc1ccc(NC(=O)c2c(C)oc3ccc(O)c(CN4CCCCCC4)c23)c(C)c1	3.5µM*	0%	-14%[7.34 µM]	?	-14%[7.34 µM]	-65*
CSc1ncc(Cl)c(C(=O)N(Cc2ccc(C(C)C)cc2)C2CCS(=O)(=O)C2)n1 (centres undefined)	?	30%	-21%	?	-10%	-5
COc1ccc(N2CCN(c3nc4c(c(=O)n(C)c(=O)n4C)n3Cc3ccccc3)CC2)cc1	10µM*	-28%	-15%[1.46 µM]	8.9µM*	?	4
COc1ccc2[nH]c3c(c2c1)CCN1C(=O)C(CC(=O)NCCC2=CCCCC2)C[C@H](C(=O)N2CCOCC2)[C@@]31C (some centres undefined)	.	-10%	-28%	.	?	-2
SMILES	MARV entry inh	FMDV antiviral	Vaccinia mCherry	LASV entry inh	VACV Venus inh	HCMV antiviral
CCOC(=O)c1ccc(N2C(=O)C3CCOc4ccccc4C32)cc1 (centres undefined)	.	-16%	i	.	?	-79*
Cc1ccc(-n2ncc3c(SCc4ccccc4)ncnc32)cc1	?	4%	i	19%	-11%	-63*
O=C(COc1cccc2ccccc12)N/N=C/c1ccccc1OCc1ccc(C(=O)O)cc1	?	-19%	-3%	-21%[46.1 µM]	-6%	-38
O=C(CCl)N1c2ccccc2Sc2ccc3ccccc3c21	.	32µM*	?	.	10µM*	.
Cn1nnnc1SCc1ccc([N+](=O)[O-])cc1	3%	-2%	-8%	9%	-12%	-10
Cc1nc2ccccn2c1C(=O)CSc1ccccc1Cl	?	25µM*	.	-15%	?	-66*
COCC(=O)Oc1c(S(=O)(=O)c2ccc(C)cc2)c(C)nn1C(C)(C)C	6%[46.1 µM]	-13%	-9%	-2%[46.1 µM]	-25%	-71*
COC(=O)[C@H]1[C@H](CO)[C@H]2Cn3c(cccc3=O)[C@H]2N1Cc1ccccc1F	.	.	.	.	.	4
Cc1ccc(NC(=O)N2CCc3c([nH]c4ccccc34)C2c2ccccc2F)c(Cl)c1 (centres undefined)	.	-10%	-12%	7.9µM*	-9%	-28
COc1cccc(C(=O)Nc2ccc(Oc3cccc(C(F)(F)F)c3)nc2)c1	8.9µM*	-23%	i	?	?	-74*
COc1cc(/C=C/C(=O)c2cccc([N+](=O)[O-])c2)cc(OC)c1OC	?	28µM*	i	?	-21%	-24
O=C(c1ccoc1)N1CCCC(N2CCN(c3ccc(F)cc3)CC2)C1 (centres undefined)	.	-19%	.	.	.	-12
COc1ccc(C2=Nn3c(nnc3-c3ccccc3OC)SC2)cc1OCC1CC1	.	?	.	.	.	-84*
CC12CC[C@H]3[C@@H](CCC4(O)C[C@H](O)CCC34/C=N/NC(=O)c3ccccc3[N+](=O)[O-])C1(O)CCC2C1=CC(=O)OC1 (some centres undefined)	?	-23%	?	?	10µM*	-78*
COC(=O)[C@@H]1[C@@H](CO)[C@@H]2Cn3c(cccc3=O)[C@H]1N2C	.	.	.	.	.	5
COc1ccc(/C=C(\C#N)C(=O)OCC(=O)Nc2c(C)cccc2C)cc1	?	-23%	i	-5%	-13%	-61*
CC(CCN1CCCc2nc(C)c(C)cc21)=NO[C@H](C)c1cn([C@H](CO)Cc2ccccc2)nn1	-41%[14.2 µM]	.	.	.	.	.
COc1ccccc1OCC(=O)/C=C1/N(C)c2ccccc2C1(C)C	19%[46.1 µM]	?	-16%	-24%	-14%	21
Cc1cc2cc(CN(Cc3cccs3)C(=S)NCc3ccco3)c(=O)[nH]c2cc1C	14µM*	-29%	-28%	-28%	-19%	-1
CCc1nc(C)cn1S(=O)(=O)c1cc(C)c(OC)cc1C	.	-9%	-24%	.	-8%	13
COc1ccc(NC(=O)CSC2=Nc3ccccc3N=C(c3ccc(F)cc3)C2)cc1OC	.	?	-15%	27%[46.1 µM]	-9%	-102*
CC(=O)N1c2ccc(S(=O)(=O)N3CCCCCC3)cc2CC1C(=O)NCc1ccccc1F (centres undefined)	.	-16%	-18%	?	-18%	-12
